12 molecules from PubChem BioAssay (NCATS) can be followed below.

Inconclusive results are not listed. Activity calls are given as the source filed them. Unless noted, the call rests on the fitted dose curve; in most records, active means well fitted curve in the direction sought with a large enough effect; inconclusive means small, poorly fitted or top-dose-only effect, or another doubt; inactive means no such curve, though single readings can be large; an effect the other way counts as inactive or inconclusive.

Experiment [1] can be described thus: qHTS profiling of the MIPE4 collection as inhibitors of Plasmodium falciparum (DD2) proliferation (AID 743345; call rule not given here). The conditions noted are these: P. falciparum Dd2 in erythrocytes, SYBR Green DNA, 72 h; at 28.5 µM (top of the series) unless noted. The procedure, abridged: (§1)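 Erythrocytes infected with P. falciparum (0.3% parasitemia, 2.5% hematocrit) incubated with compounds 72 h at 37 C, 5% CO2. Lysis with saponin/Triton buffer containing SYBR Green I, overnight at room temperature in the dark; DNA fluorescence (485/535 nm) normalised to 0.29 uM artemisinin and DMSO.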
A general note: qHTS replaces the single test concentration by a dilution series.

Experiment [2] is described as follows: qHTS profiling of the MIPE4 collection as inhibitors of Plasmodium falciparum (DD2) proliferation (Rep 2) (AID 743346; call rule not given here). The conditions noted are these: P. falciparum Dd2 in erythrocytes, SYBR Green DNA, 72 h; at 28.5 µM (top of the series) unless noted. The gist of the method: as §1
Experiment [3] can be described thus: qHTS profiling of the MIPE4 collection as inhibitors of Plasmodium falciparum (HB3) proliferation (AID 743347; call rule not given here;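 further: plate controls were DMSO vehicle wells for no effect and artemisinin wells for full effect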). The conditions noted are these: P. falciparum HB3 in erythrocytes, SYBR Green DNA, 72 h; at 28.5 µM (top of the series) unless noted. The gist of the method: as §1
The nature of experiment [4]: High-throughput drug toxicity screening in the BPDCN cell line Gen2.2 (AID 1224824; call rule not given here;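 further: cells exposed to compounds for 48 h before reading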). The conditions noted are these: Gen2.2 BPDCN cells; at 45.8 µM (top of the series) unless noted. The gist of the method:
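CellTiter-Glo luminescence after 48 h compound exposure of Gen2.2 cells; percent activity set with DMSO as 100% and bortezomib (9.2 uM final) as 0%. Cells seeded at 500 per well, RPMI + 10% FBS, 37 °C.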

A short description of experiment [5]: High-throughput drug toxicity screening in the BPDCN cell line Cal-1 (AID 1224825; call rule not given here). The conditions noted are these: Cal-1 BPDCN cell viability, qHTS; at 45.8 µM (top of the series) unless noted. The gist of the method:
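Cal-1 cells, 500 per well in phenol-red-free RPMI with 10% FBS, exposed to compounds for 48 hours at 37C, 5% CO2. Viability read by CellTiter-Glo luminescence; percent activity normalized to DMSO (100%) and 9.2 uM bortezomib final (0%).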

Experiment [6] in a line: qHTS assay for measurement of the activity of small molecule inhibitors on Zika virus induced Caspase-3 activity in human iPSC derived neural progenitor cells (hNPCs) (AID 1224857). Further: % of control where 0% means no effect; nearly all actives have a fitted effect of over 65% in size. The gist of the method:
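Human iPSC-derived neural progenitor cells pretreated 1 hr with compounds, then infected with Zika virus (2 FFU/cell) for 6 hours at 37 C. Caspase-3/7 measured by Caspase-Glo luminescence; % inhibition calculated from induction scaled to uninfected (0%) and infected (100%) wells.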

Experiment [7] can be described thus: qHTS assay for measurement of the activity of small molecule inhibitors on Zika virus induced Caspase-3 activity in human astrocytoma cells (AID 1224859).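 Further: plate controls were ZIKV-infected untreated cells for no effect and uninfected cells for full effect.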 The gist of the method:
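SNB-19 astrocytoma cells, 250/well, pretreated 1 h with compounds, then Zika virus at 2 FFU/cell for 6 h at 37 C; Caspase-Glo 3/7 luminescence after 30 min; percent inhibition normalised to uninfected and infected controls.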

The nature of experiment [8]: qHTS Screen of the MIPE 4.0 Collection Against Ewings Sarcoma (TC71) (AID 1259253). Further: nearly all actives have a fitted effect of over 40% in size. Further: potency means the concentration at half of the fitted maximal effect. The procedure, abridged: (§2)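 Dose series incubated 48 h with cells in RPMI plus 5% FBS, glutamine and penicillin/streptomycin; cell viability then quantified via CellTiter-Glo.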
A short description of experiment [9]: qHTS Screen of the MIPE 4.0 Collection Against Ewings Sarcoma (EW8) (AID 1259255). Further: nearly all actives have a fitted effect of over 35% in size. Further: potency means the concentration at half of the fitted maximal effect.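 On viability: 100% = DMSO-treated cells and 0% = medium-only wells without cells.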 The gist of the method: as §2
A short description of experiment [10]: qHTS Screen of the MIPE 4.0 Collection Against Ewings Sarcoma (TC32) (AID 1259256). Further: nearly all actives have a fitted effect of over 45% in size. Further: potency means the concentration at half of the fitted maximal effect. The gist of the method:
as §2

Experiment [11] in a line: qHTS assay to identify small molecule inhibitors of chordoma cells - UCH-1 (AID 1259355). Further: on the % scale 0 is the no-effect control and ±100 the full control effect; nearly all actives have a fitted effect of over 55% in size. The procedure, abridged:
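Cells (800/well) were seeded and left overnight at 37 C, 5% CO2, then treated with drugs at 15 concentrations plus a combination mix of auranofin, camptothecin, doxorubicin, rubitecan and topotecan. Viability after 48hr was read by CellTiter-Glo luminescence.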

Experiment [12] can be described thus: qHTS assay to identify small molecule inhibitors of chordoma cells - UCH-2 (AID 1259356). Further: on the % scale 0 is the no-effect control and ±100 the full control effect.
Experiment [13] is described as follows: Identifying Small Molecule Inhibitors of Pancreatic Cancer Stem Cells (SN12C, Adherent) (AID 1259358).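 Further: cell survival measured after 48 h of compound exposure.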 The procedure, abridged:
(§3)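 Endpoint: ATP-based luminescence, 48 h drug exposure. Bortezomib at 9.2 uM final as full-kill control; DMSO vehicle as negative control; activity normalized between vehicle and cell-free wells.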

Experiment [14] in a line: Identifying Small Molecule Inhibitors of Pancreatic Cancer Stem Cells (SN12C, Spheroid) (AID 1259360).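 Further: 100% = DMSO-treated cells and 0% = wells without cells.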 The procedure, abridged:
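Spheroids grown 14 days in stem cell media on nonadherent hydrogel before screening; cells attached 4 h, then compound exposure 48 h at 37C, 5% CO2. CellTiter-Glo luminescence normalized to DMSO (no inhibition) and no-cell wells (full inhibition).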

Experiment [15] in a line: Identifying Small Molecule Inhibitors of Pancreatic Cancer Stem Cells (A278, Adherent) (AID 1259361).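 Further: viability read after 48 h compound exposure; 100% = DMSO-treated cells and 0% = cell-free media-only wells; nearly all actives have a fitted effect of over 35% in size.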 The procedure, abridged: as §3

With `CC(C)Cc1ccc(C(C)C(=O)O)cc1` (configuration not stated), in [1], the parasite growth remaining, % of DMSO control (lower = more inhibition) stood at 99.8% [at 9.64 µM]. Further, the parasite growth, % of control (lower = inhibition) in experiment [2] amounted to 162% [at 9.64 µM]. In experiment [3], this molecule displayed a growth, % of control of 94.2% [at 9.64 µM]. In addition, in experiment [4], the cell viability, % of control (lower = more cytotoxic) stood at 116% [at 23.2 µM]. Moreover, the viability (% of control) in [5] came out at 113% [at 23.2 µM]. In addition, the Potency entry in experiment [6], in experiment [7], in experiment [8], in experiment [9], in [10] and in experiment [11] was “inactive” throughout. The call in [12] was inactive.
With `Cc1ccc(C(=O)Nc2ccc(S(=O)(=O)O)c3cc(S(=O)(=O)O)cc(S(=O)(=O)O)c23)cc1NC(=O)c1cccc(NC(=O)Nc2cccc(C(=O)Nc3cc(C(=O)Nc4ccc(S(=O)(=O)O)c5cc(S(=O)(=O)O)cc(S(=O)(=O)O)c45)ccc3C)c2)c1`, the parasite growth remaining, % of DMSO control (lower = more inhibition) in experiment [1] came to 75.7%. Also, the parasite growth, % of control (lower = inhibition) in experiment [2] was 23.2%. The molecule further returned a growth, % of control in experiment [3] of 66.1%. Also, the cell viability, % of control (lower = more cytotoxic) in experiment [4] was 58.9%. Also, in [5], the viability (% of control) turned out to be 102%. Also, the Potency entry in experiment [6], in experiment [7], in experiment [8], in experiment [9] and in experiment [11] was “inactive” throughout. In addition, the molecule was called inactive in experiment [12].
`C[C@H]1c2cccc(O)c2C(O)=C2C(=O)[C@]3(O)C(O)=C(C(N)=O)C(=O)[C@@H](N(C)C)[C@@H]3[C@@H](O)[C@@H]21`: in [1], the parasite growth remaining, % of DMSO control (lower = more inhibition) is 28.6%. Besides, the parasite growth, % of control (lower = inhibition) in experiment [2] is 14.3%. The same molecule had a growth, % of control in [3] of 12.4%. The cell viability, % of control (lower = more cytotoxic) in experiment [4] was found to be 12.3%. In experiment [5], the viability (% of control) amounted to 19.9%. The Potency entry in [6], in experiment [7], in experiment [10] and in [11] was “inactive” each time. For the same molecule, the molecule was classed as inactive in experiment [12].
With `CN1CCC(=C2c3ccccc3CC(=O)c3sccc32)CC1`, the parasite growth remaining, % of DMSO control (lower = more inhibition) in experiment [1] was found to be 55.5%. Also, the growth, % of control in experiment [3] is 12.6%. In experiment [4], the cell viability, % of control (lower = more cytotoxic) amounted to 14.3%. Moreover, the viability (% of control) in [5] was determined as 23.6%. The Potency result in [6], in experiment [7] and in experiment [11] was “inactive” throughout. Besides, the Potency in [8] was 13.2 µM (active); in experiment [10], 16.6 µM (active). The molecule was classed as inactive in experiment [12].
Turning to `COc1ccc(CCN(C)CCCC(C#N)(c2ccc(OC)c(OC)c2)C(C)C)cc1OC` (configuration not stated), the cell viability, % of control (lower = more cytotoxic) in experiment [4] was found to be 96.5% [at 92.2 µM]. Further, the viability (% of control) in [5] was 105% [at 92.2 µM]. For the same molecule, the Potency result in experiment [6], in [7], in experiment [9] and in experiment [13] was “inactive” throughout. Moreover, in [14], the call was inactive. Besides, the IC50 (viability decrease) entry in [15] was “inactive”.
In the case of `Fc1ccc([C@@H]2CCNC[C@H]2COc2ccc3c(c2)OCO3)cc1`, in [1], the parasite growth remaining, % of DMSO control (lower = more inhibition) came out at 39.5%. For the same molecule, the parasite growth, % of control (lower = inhibition) in experiment [2] was found to be 34.6%. The growth, % of control in [3] worked out at 58.5%. The cell viability, % of control (lower = more cytotoxic) in experiment [4] came out at 66.2%. Besides, in experiment [5], the viability (% of control) was found to be 79%. For the same molecule, the Potency result in experiment [6] and in [7] was “inactive” throughout. Moreover, the Potency in experiment [8] was 18.7 µM (active).
As to `COc1cc2nc(N3CCN(C(=O)c4ccco4)CC3)nc(N)c2cc1OC`, the parasite growth remaining, % of DMSO control (lower = more inhibition) in experiment [1] was determined as 20.6%. This molecule also yielded a growth, % of control in [3] of 2.87%. The cell viability, % of control (lower = more cytotoxic) in experiment [4] is 8.89%. Further, in experiment [5], the viability (% of control) worked out at 5.38%. Also, the Potency entry in [6] and in [7] was “inactive” in each case. In addition, in [9], the Potency is 18.7 µM (active).
As for `CNCCCC12CCC(c3ccccc31)c1ccccc12`, in experiment [1], the parasite growth remaining, % of DMSO control (lower = more inhibition) is 21.8%. The growth, % of control in experiment [3] was 7.27%. Also, in experiment [4], the cell viability, % of control (lower = more cytotoxic) was 8.38%. Besides, the viability (% of control) in experiment [5] was 13.7%. Moreover, the Potency entry in experiment [6], in [7] and in [11] was “inactive” in each case. Moreover, the results for the Potency in experiment [9] and in experiment [10] were 18.7 µM (active) and 23.5 µM (active), respectively. Besides, in [12], the molecule was classed as inactive.
In the case of `O=C(C1CCCCC1)N1CC(=O)N2CCc3ccccc3C2C1` (configuration not stated), the parasite growth remaining, % of DMSO control (lower = more inhibition) in [1] came to 89.3%. In [4], the cell viability, % of control (lower = more cytotoxic) was 246%. The viability (% of control) in experiment [5] is 105%. The Potency entry in experiment [6], in experiment [7], in [9], in experiment [10] and in experiment [11] was “inactive” each time. The call in experiment [12] was inactive.
As to `COc1ccc2c(c1)c(CC(=O)O)c(C)n2C(=O)c1ccc(Cl)cc1`, in experiment [1], the parasite growth remaining, % of DMSO control (lower = more inhibition) was found to be 103%. The same molecule registered a growth, % of control in [3] of 83.6%. Moreover, the cell viability, % of control (lower = more cytotoxic) in [4] is 127%. Also, the viability (% of control) in [5] amounted to 104%. Moreover, the Potency result in experiment [6], in experiment [7] and in experiment [9] was “inactive” each time.
In the case of `Cc1cc(C(C)(C)C)c(O)c(C)c1CC1=NCCN1`, in experiment [1], the parasite growth remaining, % of DMSO control (lower = more inhibition) was found to be 95.8%. For the same molecule, in experiment [3], the growth, % of control stood at 98.3%. Further, the cell viability, % of control (lower = more cytotoxic) in experiment [4] turned out to be 97.9%. In addition, the viability (% of control) in experiment [5] came to 110%. Besides, the Potency result in experiment [6] and in experiment [7] was “inactive” throughout. In addition, the call in [12] was inactive.
Regarding `Cn1c(=O)c2[nH]cnc2n(C)c1=O`, in experiment [1], the parasite growth remaining, % of DMSO control (lower = more inhibition) was determined as 102%. In addition, the cell viability, % of control (lower = more cytotoxic) in [4] is 123%. The viability (% of control) in experiment [5] worked out at 96.4%. For the same molecule, the Potency result in experiment [6], in experiment [7], in experiment [8] and in experiment [11] was “inactive” each time. Further, the outcome in [12] was inactive.
